Measurements published in publication PMC5540273 (PLoS ONE, 2017).

test system: CSK; details: concentration: 1 μM, replicates: in singlicate; n = 1
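Also: KINOMEscan kinase panel screen.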

Q: For `COc1cc2nccc(Nc3ccc(NC(=O)c4ccc(C)cc4)c(O)c3)c2cc1OC.Cl` [GW440132], which “%Inh” value is on record?
A: 0%

Q: `Nc1ncnc2[nH]c(-c3ccccc3)nc12` [AH5015] was tested. Which “%Inh” value did it give?
A: 0%

Q: Which “%Inh” value does the source give for `Cl.NC(=O)c1cccc(Nc2nccc(Nc3ccc(Oc4cccc(Cl)c4)c(Cl)c3)n2)c1` [GW659008] here?
A: 17%

Q: `COC(=O)c1c(-c2ccccc2)c2cc(OC)ccc2c(=O)n1Cc1ccccc1` was tested. Which “%Inh” value did it give?
A: 0%

Q: `CN(C)CCN(C)C(=O)c1cc(-c2ccncc2)c(-c2ccc(Cl)c(O)c2)o1.Cl.Cl` [SB-710397] was tested. Which “%Inh” value did it give?
A: 0%

Q: For `CS(=O)(=O)c1ccc(-c2c(-c3ncn[nH]3)sc(N3CCOCC3)c2C#N)cc1`, which “%Inh” value is on record?
A: 16%

Q: With `CC(=O)Nc1nc2cnc(Nc3cc(NC(=O)c4cccc(CCC#N)c4)ccc3C)nc2s1` as the compound, how does the “%Inh” value read?
A: 0%

Q: Which “%Inh” value does the source give for `COc1ccc(Nc2nccc(NCCNC(=O)Nc3ccccc3F)n2)cc1` [GSK1379901] here?
A: 3%

Q: Which “%Inh” value does the source give for `CN1C(=O)C(Nc2ccc(Cl)c(C(=O)O)c2)=C(c2ccc(Cl)cc2)C1=O` [SB-404290] here?
A: 0%

Q: For `Cn1cncc1-c1ccc2ncnc(Nc3ccc(OCc4ccccc4)cc3)c2c1` [GW320571], which “%Inh” value is on record?
A: 0%

Q: `COc1cc2ncn(-c3cc(OCC4CCCO4)c(C(N)=O)s3)c2cc1OC` (stereo not shown) [GSK204607] was tested. Which “%Inh” value did it give?
A: 0%

Q: Which “%Inh” value does the source give for `COc1ccccc1-c1ccc2c(NC(=O)C3CC3)n[nH]c2n1` [SB-711239] here?
A: 62%

Q: With `Cc1c(Cn2ccn3c(=O)cc(N4CCOCC4)nc23)cccc1C(F)(F)F` [GSK2289044] as the compound, how does the “%Inh” value read?
A: 0%

Q: How did the “%Inh” value turn out when `Cc1ccc(NC(=O)Nc2cccc(Cl)c2)cc1-c1ccc(C(=O)Nc2ccncc2)cc1` [GSK1398468] was run?
A: 0%

Q: With `Cl.Oc1ccc(-c2nc(-c3ccccc3)[nH]c2-c2ccncc2)cc1` [SB-428218] as the compound, how does the “%Inh” value read?
A: 0%

Q: For `C[C@@H]1CCCCN1c1cc(-c2ccc3c(N)n[nH]c3c2)nc(N)n1` [GSK2258759], which “%Inh” value is on record?
A: 2%

Q: How did the “%Inh” value turn out when `COC(=O)c1c(-c2ccccc2)c2cc(C(=O)O)ccc2c(=O)n1Cc1ccccc1` was run?
A: 8%

Q: How did the “%Inh” value turn out when `Cc1cccc(-c2nc(Nc3ccc4[nH]ncc4c3)c3ccccc3n2)n1` [GW857175] was run?
A: 0%

Q: How did the “%Inh” value turn out when `Nc1nc(-c2nccs2)c(-c2ccnc3ccccc23)s1` [GW693542] was run?
A: 9%

Q: Which “%Inh” value does the source give for `Cc1c(O)cccc1Nc1ccnc2ccc(C(F)(F)F)cc12.Cl` [GW466413] here?
A: 0%

Q: For `O=C(Nc1ccc2c(c1)OCO2)NC1CCN(c2ccnc(Nc3ccc(F)cc3)n2)C1` (stereo not shown) [GSK1379724], which “%Inh” value is on record?
A: 1%

Q: For `Cc1ccccc1-n1cnc2c(N)ncnc21` [SKF-97510], which “%Inh” value is on record?
A: 7%

Q: For `Cc1ccc(C(=O)Nc2ccc(Nc3ccnc4cc(-c5ccccn5)ccc34)cc2O)cc1.Cl` [GW440146], which “%Inh” value is on record?
A: 34%

Q: Which “%Inh” value does the source give for `COc1ccc(Nc2nccc(-c3cccc(NC(=O)c4cc5cc(F)ccc5[nH]4)c3)n2)cc1` [GSK1229782] here?
A: 0%

Q: For `COc1cccc(-c2cc(-c3c[nH]nc3-c3ccccn3)ccn2)c1` [GW680338], which “%Inh” value is on record?
A: 0%

Q: How did the “%Inh” value turn out when `Cc1cccc(-c2nc(-c3ccc(S(C)(=O)=O)cc3)sc2-c2ccnc(NCCc3ccccc3)c2)c1` was run?
A: 2%

Q: Which “%Inh” value does the source give for `Clc1cc(Cl)cc(Nc2ccnc(Nc3cc(Cl)cc(Cl)c3)n2)c1` [GSK175726] here?
A: 0%

Q: For `O=C(Nc1n[nH]c2nc(-c3nccs3)c(Br)cc12)C1CC1` [SB-742251], which “%Inh” value is on record?
A: 0%

Q: How did the “%Inh” value turn out when `O=C(Nc1n[nH]c2cc(-c3cccc(F)c3F)ccc12)C1CC1` [SB-733894] was run?
A: 0%

Q: For `Cc1nnc(-c2ccc3occ(-c4ccc(S(C)=O)cc4)c3c2)[nH]1` (stereo not shown), which “%Inh” value is on record?
A: 0%

Q: How did the “%Inh” value turn out when `Cc1cccc(-c2nc(C)cc(Nc3ccncc3)n2)n1` [GSK257997] was run?
A: 0%

Q: For `NC(=O)c1nnc2ccccc2c1N`, which “%Inh” value is on record?
A: 0%

Q: With `O=c1cc(N2CCOCC2)nc2n(Cc3cccc(Cl)c3Cl)ccn12` [GSK2286295] as the compound, how does the “%Inh” value read?
A: 0%

Q: `CS(=O)(=O)c1ccc(-c2nc3n(c2-c2ccncc2)CCC3)cc1` [SKF-105942] was tested. Which “%Inh” value did it give?
A: 100%

Q: `COc1ccc(C2=C(Nc3cccc(C(=O)O)c3)C(=O)NC2=O)cc1` [SB-390765] was tested. Which “%Inh” value did it give?
A: 12%

test system: CSNK1A1L; details: concentration: 1 μM, replicates: in singlicate; n = 1

Q: For `COc1cc2nccc(Nc3ccc(NC(=O)c4ccc(C)cc4)c(O)c3)c2cc1OC.Cl` [GW440132], which “%Inh” value is on record?
A: 9%

Q: Which “%Inh” value does the source give for `Nc1ncnc2[nH]c(-c3ccccc3)nc12` [AH5015] here?
A: 1%

Q: Which “%Inh” value does the source give for `Cl.NC(=O)c1cccc(Nc2nccc(Nc3ccc(Oc4cccc(Cl)c4)c(Cl)c3)n2)c1` [GW659008] here?
A: 16%

Q: How did the “%Inh” value turn out when `COC(=O)c1c(-c2ccccc2)c2cc(OC)ccc2c(=O)n1Cc1ccccc1` was run?
A: 4%

Q: How did the “%Inh” value turn out when `CN(C)CCN(C)C(=O)c1cc(-c2ccncc2)c(-c2ccc(Cl)c(O)c2)o1.Cl.Cl` [SB-710397] was run?
A: 20%

Q: For `CS(=O)(=O)c1ccc(-c2c(-c3ncn[nH]3)sc(N3CCOCC3)c2C#N)cc1`, which “%Inh” value is on record?
A: 0%

Q: `CC(=O)Nc1nc2cnc(Nc3cc(NC(=O)c4cccc(CCC#N)c4)ccc3C)nc2s1` was tested. Which “%Inh” value did it give?
A: 0%

Q: `COc1ccc(Nc2nccc(NCCNC(=O)Nc3ccccc3F)n2)cc1` [GSK1379901] was tested. Which “%Inh” value did it give?
A: 0%

Q: How did the “%Inh” value turn out when `CN1C(=O)C(Nc2ccc(Cl)c(C(=O)O)c2)=C(c2ccc(Cl)cc2)C1=O` [SB-404290] was run?
A: 15%

Q: Which “%Inh” value does the source give for `Cn1cncc1-c1ccc2ncnc(Nc3ccc(OCc4ccccc4)cc3)c2c1` [GW320571] here?
A: 22%

Q: With `COc1cc2ncn(-c3cc(OCC4CCCO4)c(C(N)=O)s3)c2cc1OC` (stereo not shown) [GSK204607] as the compound, how does the “%Inh” value read?
A: 0%

Q: How did the “%Inh” value turn out when `COc1ccccc1-c1ccc2c(NC(=O)C3CC3)n[nH]c2n1` [SB-711239] was run?
A: 6%

Q: Which “%Inh” value does the source give for `Cc1c(Cn2ccn3c(=O)cc(N4CCOCC4)nc23)cccc1C(F)(F)F` [GSK2289044] here?
A: 0%

Q: With `Cc1ccc(NC(=O)Nc2cccc(Cl)c2)cc1-c1ccc(C(=O)Nc2ccncc2)cc1` [GSK1398468] as the compound, how does the “%Inh” value read?
A: 15%

Q: How did the “%Inh” value turn out when `Cl.Oc1ccc(-c2nc(-c3ccccc3)[nH]c2-c2ccncc2)cc1` [SB-428218] was run?
A: 11%

Q: Which “%Inh” value does the source give for `C[C@@H]1CCCCN1c1cc(-c2ccc3c(N)n[nH]c3c2)nc(N)n1` [GSK2258759] here?
A: 0%

Q: With `COC(=O)c1c(-c2ccccc2)c2cc(C(=O)O)ccc2c(=O)n1Cc1ccccc1` as the compound, how does the “%Inh” value read?
A: 0%

Q: Which “%Inh” value does the source give for `Cc1cccc(-c2nc(Nc3ccc4[nH]ncc4c3)c3ccccc3n2)n1` [GW857175] here?
A: 0%

Q: With `Nc1nc(-c2nccs2)c(-c2ccnc3ccccc23)s1` [GW693542] as the compound, how does the “%Inh” value read?
A: 23%

Q: With `Cc1c(O)cccc1Nc1ccnc2ccc(C(F)(F)F)cc12.Cl` [GW466413] as the compound, how does the “%Inh” value read?
A: 3%

Q: For `O=C(Nc1ccc2c(c1)OCO2)NC1CCN(c2ccnc(Nc3ccc(F)cc3)n2)C1` (stereo not shown) [GSK1379724], which “%Inh” value is on record?
A: 2%

Q: With `Cc1ccccc1-n1cnc2c(N)ncnc21` [SKF-97510] as the compound, how does the “%Inh” value read?
A: 0%

Q: Which “%Inh” value does the source give for `Cc1ccc(C(=O)Nc2ccc(Nc3ccnc4cc(-c5ccccn5)ccc34)cc2O)cc1.Cl` [GW440146] here?
A: 0%

Q: How did the “%Inh” value turn out when `COc1ccc(Nc2nccc(-c3cccc(NC(=O)c4cc5cc(F)ccc5[nH]4)c3)n2)cc1` [GSK1229782] was run?
A: 20%

Q: How did the “%Inh” value turn out when `COc1cccc(-c2cc(-c3c[nH]nc3-c3ccccn3)ccn2)c1` [GW680338] was run?
A: 8%

Q: `Cc1cccc(-c2nc(-c3ccc(S(C)(=O)=O)cc3)sc2-c2ccnc(NCCc3ccccc3)c2)c1` was tested. Which “%Inh” value did it give?
A: 0%

Q: Which “%Inh” value does the source give for `Clc1cc(Cl)cc(Nc2ccnc(Nc3cc(Cl)cc(Cl)c3)n2)c1` [GSK175726] here?
A: 0%

Q: `O=C(Nc1n[nH]c2nc(-c3nccs3)c(Br)cc12)C1CC1` [SB-742251] was tested. Which “%Inh” value did it give?
A: 19%

Q: `O=C(Nc1n[nH]c2cc(-c3cccc(F)c3F)ccc12)C1CC1` [SB-733894] was tested. Which “%Inh” value did it give?
A: 0%

Q: For `Cc1nnc(-c2ccc3occ(-c4ccc(S(C)=O)cc4)c3c2)[nH]1` (stereo not shown), which “%Inh” value is on record?
A: 26%

Q: How did the “%Inh” value turn out when `Cc1cccc(-c2nc(C)cc(Nc3ccncc3)n2)n1` [GSK257997] was run?
A: 7%

Q: `NC(=O)c1nnc2ccccc2c1N` was tested. Which “%Inh” value did it give?
A: 38%

Q: For `O=c1cc(N2CCOCC2)nc2n(Cc3cccc(Cl)c3Cl)ccn12` [GSK2286295], which “%Inh” value is on record?
A: 6%

Q: How did the “%Inh” value turn out when `CS(=O)(=O)c1ccc(-c2nc3n(c2-c2ccncc2)CCC3)cc1` [SKF-105942] was run?
A: 2%

Q: Which “%Inh” value does the source give for `COc1ccc(C2=C(Nc3cccc(C(=O)O)c3)C(=O)NC2=O)cc1` [SB-390765] here?
A: 11%
